These results are taken from PubChem BioAssay (NCI).

What all share (experiment): NCI-60 one-dose screen, 48 h (100 = growth as untreated, 0 = no growth, -100 = all killed)
What all share (conditions): 10 µM

Assay [1] has as its system NCI-H23 lung.
The test system of assay [2] is NCI-H226 lung.
Assay [3] concerns NCI-H322M lung.
The subject of assay [4] is HOP-62 NSCLC.
Assay [5] relates to NCI-H460 lung.
Assay [6] concerns HOP-92 NSCLC.
Assay [7] concerns NCI-H522 lung.
The subject of assay [8] is A549/ATCC NSCLC.
The subject of assay [9] is 786-0 renal.
The test system of assay [10] is COLO 205 colon.

Compounds without any hit were thinned out: in the full panel of roughly 83,000, 20% have a hit.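 Single-dose data. Exposure time 48 hours. Values below 10 considered active.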 Unmarked numbers belong to inactive results. Activity calls are given as the source filed them.

Take `COc1ccc(C(=O)NC(=S)N2CCN(c3ncnc4c3cnn4-c3ccccc3)CC2)cc1`: the growth was 60% in [1]; 9.11% (active) in assay [2]; 66.8% in [3]; 31.9% in assay [4]; 55.8% in [5]; 32% in [6]. In addition, the growth in assay [7] is 41.2%; in [8], 58.8%; in assay [9] it was 82.8%; in assay [10], 79.7%.
For the compound `CC(C)Sc1nc(NC2CC2)c(C#N)c(-c2ccccc2)n1`, the growth was 75.5% in [1]; 22.4% in assay [2]; 77.4% in [3]; 33.9% in assay [4]; 75.1% in assay [5]; 58.4% in [6]. Moreover, the growth is 60.9% in [7], 48.6% in assay [8], 28.5% in assay [9] and 90.5% in [10].
On to `CC(=C(c1ccc(OCCN2CCCCCC2)cc1)c1ccc(OCCN2CCCCCC2)cc1)c1ccc(Cl)cc1`, for which the growth in assay [1] is -96% (active); in [2], -89.8% (active); in assay [3], -100% (active); in assay [4], -96.8% (active); in assay [5] it was -54.1% (active); in [6], -74.3% (active). For the same compound, the growth is -92.7% (active) in assay [7], -98.4% (active) in [8], -75.7% (active) in assay [9] and -93% (active) in assay [10].
Take `CN1CCN(Cc2ccc(C(=O)Nc3cccc(Nc4ccc5cc(O)ccc5n4)c3)cc2C(F)(F)F)CC1`: the growth in [1] is -66% (active); in assay [2], 26.5%; in assay [3], -28.9% (active); in [4], -66.5% (active); in assay [5] it was -74.6% (active); in [6], -46.2% (active). The growth in assay [7] is -68.8% (active); in assay [8], -11.5% (active); in assay [9], -47% (active); in assay [10], -85.4% (active).
With `CN1CCN(Cc2ccc(NC(=O)c3cncc(C#Cc4cnc5ccc(N[C@@H]6CCOC6)nn45)c3)cc2C(F)(F)F)CC1`, the growth in assay [1] was -81.3% (active); in [2], -94.9% (active); in assay [3], -99.2% (active); in assay [4], -75.5% (active); in [5], -30% (active); in assay [6], -82% (active). The growth in assay [7] is -71.6% (active); in assay [8], -56% (active); in assay [9] it was -77.4% (active); in assay [10], -65.5% (active).
Regarding `Cc1ccc([N+](=O)[O-])c(C(=O)Nc2ccc(-c3ccc4c(c3)NC(=O)/C4=C\c3ccc[nH]3)cc2)c1`, the growth was 21% in assay [1]; 52% in assay [2]; 48.9% in assay [3]; 86% in assay [4]; 0.658% (active) in assay [5]; 109% in assay [6]. The growth in assay [7] was 39.5%; in assay [8] it was 47%; in assay [9], 61.6%; in [10] it was 8.99% (active).
Regarding `CN1C(=O)N(C)C2SC(N/N=C/c3cccs3)=NC21` (stereo not given), the growth in assay [1] is 38.4%; in [2], 68.2%; in assay [3], 69.3%; in assay [4], 37.7%; in assay [5], 13.2%; in assay [6] it was 55.6%. In addition, the growth in assay [7] is -14.6% (active); in [8] it was 44.2%; in assay [9], 37.3%; in [10] it was 26.8%.
For `CN1CCc2c(sc3ncnc(N/N=C/c4ccc5ccccc5c4)c23)C1`, the growth was 66.1% in [1]; 86.1% in [2]; 97% in assay [3]; 82% in assay [4]; 0.259% (active) in [5]; 89.2% in assay [6]. For the same compound, the growth in assay [7] was 83.9%; in [8] it was 42.7%; in assay [9], 51%; in [10], 36.3%.
For `CCN1CCN(c2ccc(NC(=O)Nc3ccc(-c4cc(C(=O)NC)c5ncccc5n4)cc3)cc2C(F)(F)F)CC1`, the growth is -99% (active) in [1]; -61.9% (active) in assay [2]; -100% (active) in assay [3]; -92.2% (active) in [4]; -100% (active) in [5]; -81.8% (active) in assay [6]. Further, the growth is -93.3% (active) in assay [7], -88.4% (active) in assay [8], -100% (active) in assay [9] and -76.3% (active) in [10].
In the case of `COc1ccc(N2N=C(c3ccc4c(c3)OCCO4)CC2c2cccc(NC(=O)CCCNS(=O)(=O)c3ccc(F)cc3)c2)cc1` (stereo not given), the growth in assay [1] is 85.7%; in [2] it was 74.5%; in assay [3], 75%; in assay [4], 89.6%; in assay [5], 64.8%; in assay [6], 81.6%. Further, the growth in assay [7] was 58.9%; in [8], 61.8%; in [9], 66.6%; in [10] it was 84%.
`CSc1nc(-c2cccc(C)c2)c2cc(-c3ccccc3)n(C)c2n1`: the growth is 15.8% in assay [1]; 40.7% in assay [2]; 56.2% in assay [3]; 37.4% in assay [4]; 10.8% in [5]; -8.91% (active) in assay [6]. Besides, the growth in assay [7] was -11.8% (active); in [8] it was 26.8%; in [9] it was 20%; in assay [10], 18.7%.
For `O=C1NC(=NC2CCCCCC2)N/C1=C\c1ccc2ncoc2c1`, the growth in assay [1] was 19.2%; in assay [2], 14.9%; in assay [3], 24.5%; in assay [4] it was 36.8%; in assay [5], 20.2%; in assay [6], 51.3%. Moreover, the growth in [7] is 12.6%; in [8], 17%; in assay [9], 40.6%; in assay [10] it was 9.19% (active).
